The source made the active and inactive calls. Unless noted, no rule for the calls is given here.
Assays:
[1] = viability loss with induced miR-34 in A549 – imaging, A549 dox-inducible miR-34, nuclei and caspase counts, primary screen (AID 1347080;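 active = compounds whose cell count with miR-34 switched on is under 0.7 times the count with it off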); conditions: A549 miR-34 inducible, Hoechst nuclei count, 48 h
[2] = blockers of cellular phospholipid synthesis – cell-based, LOPAC library, screen 4, primary screen (AID 1347384); conditions: animal cells, phospholipid biosynthesis inhibition screen; at 10 µM
[3] = galactose survival enhancers in mitochondrial complex I cybrids – cell-based, galactose medium, ATP luminescence, primary screen (AID 1645843;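 active = z-score of at least 1.8 in each of two replicates, scored against plate mean and spread of sample wells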;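 also: positive z means more ATP and so rescue of galactose-driven cybrid death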); conditions: complex I mutant cybrid cells, 72 h, stronger effect = higher value
[4] = compounds altering circadian rhythm period length – cell-based, LOPAC library, luminescence reporter (AID 2774); conditions: circadian reporter cells, at 7 µM, actives lie on both sides;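 also: values are relative to mean of DMSO wells on each plate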
[5] = test system: Hepatitis C virus NS3 helicase; assay: blockers of NS3h binding to ssDNA – biochemical, fluorescence polarization, LOPAC1280 library, primary screen (AID 687035; in the data active = inhibition above about 37%); conditions: Purified HCV NS3 helicase, Cy5-dT15 ssDNA binding fluorescence polarization; stronger effect = higher value; concentration not given here
[6] = compounds altering Cy5-DNA-NS3h complex signal – biochemical, LOPAC1280, artefact control for HCV NS3 helicase inhibitor project (AID 687037); conditions: Cy5-DNA-NS3h complex fluorescence interference counterscreen
[7] = compounds altering viability of human ES cells (AID 493140); conditions: human embryonic stem cell survival screen; stronger effect = higher value;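 also: cells exposed to compounds for four days before counting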
[8] = stronger effect = lower value, cell number ratio, induced over uninduced
[9] = measured here: relative caspase fold change +Dox/-Dox
[10] = measured here: total cells with miR-34 induction, stronger effect = lower value
[11] = measured here: total cells without miR-34 induction

SMILES | fold change [1, 8] | fold change [1, 9] | cell count [1, 10] | cell count [1, 11] | outcome [2] | z-score [3] | period change [4] | inhibition [5] | fluorescence ratio (interference) [6] | survival [7]
NS(=O)(=O)c1ccc(-n2nc(C(F)(F)F)cc2-c2ccc(Cl)cc2)cc1 | 1.1 (inactive) | 0.617 | 7530 | 6870 | inactive | 2.57 (active) | – | – | – | –
CC(C)(NS(=O)(=O)c1ccc(Oc2ccc(F)cc2)cc1)C(=O)NO | 1.15 (inactive) | 0.625 | 7840 | 6810 | inactive | -1.27 (inactive) | – | – | – | –
c1ccc(CN2CCC3(CCCc4ccccc43)CC2)cc1 | 1.19 (inactive) | 0.602 | 7360 | 6160 | inactive | -1.27 (inactive) | 0 h (inactive) | -3% (inactive) | 1 (inactive) | –
Nc1ncnc2c1ncn2[C@@H]1O[C@H](CO)[C@H](O)C1O (some centres not stated) | 1 (inactive) | 1.47 | 11100 | 11100 | inactive | 2.61 (active) | 0.045 h (inactive) | -1% (inactive) | 0.9 (inactive) | 3.25 (inactive)
N=C(N)c1ccc(N)cc1 | 0.998 (inactive) | 2.25 | 8960 | 8980 | inactive | -0.075 (inactive) | -0.005 h (inactive) | -2% (inactive) | 1 (inactive) | –
COc1cccc(C(=O)NCCN2CCN(c3ccc(Cl)cc3)CC2)c1 | 1.02 (inactive) | 1.92 | 9900 | 9720 | inactive | -0.845 (inactive) | -0.035 h (inactive) | 0% (inactive) | 1 (inactive) | –
OC[C@H]1NC[C@@H](O)[C@@H]1O | 0.888 (inactive) | 1.22 | 8680 | 9770 | inactive | 0.015 (inactive) | -0.11 h (inactive) | -3% (inactive) | 1 (inactive) | –
Nc1nc(Cl)nc2c1ncn2[C@@H]1O[C@H](CO)[C@H](O)C1O (some centres not stated) | 1.07 (inactive) | 1.14 | 1860 | 1750 | inactive | -0.705 (inactive) | -0.125 h (inactive) | 0% (inactive) | 1 (inactive) | –
NOCC(=O)O | 1.12 (inactive) | 1.94 | 9990 | 8920 | inactive | 0.555 (inactive) | -0.075 h (inactive) | -1% (inactive) | 1 (inactive) | –
O=C(O)C1CCNCC1 | 1.1 (inactive) | 0.954 | 10700 | 9760 | inactive | 0.31 (inactive) | -0.105 h (inactive) | -2% (inactive) | 1 (inactive) | –
N[C@@H](Cc1ccc(O)c(I)c1)C(=O)O | 1.11 (inactive) | 0.663 | 11600 | 10400 | inactive | 0.59 (inactive) | 0.02 h (inactive) | -4% (inactive) | 0.9 (inactive) | –
NC/C=C\C(=O)O | 1.03 (inactive) | 1.8 | 9360 | 9050 | inactive | -1.38 (inactive) | 0.03 h (inactive) | -3% (inactive) | 1 (inactive) | –
CCCC[C@@]1(C2CCCC2)Cc2cc(OCC(=O)O)c(Cl)c(Cl)c2C1=O | 0.958 (inactive) | 1.45 | 8870 | 9260 | inactive | 2.93 (active) | -0.06 h (inactive) | 0% (inactive) | 1 (inactive) | –
CN1CCC2(CCN3CCc4c(oc5ccccc45)C3C2)N(C)C1=O (configuration not stated) | 1.04 (inactive) | 0.751 | 7560 | 7300 | inactive | -0.87 (inactive) | 0.125 h (inactive) | 3% (inactive) | 1 (inactive) | –
Cn1c(=O)c2[nH]c(-c3ccccc3)nc2n(C)c1=O | 1.06 (inactive) | 3.05 | 10000 | 9510 | inactive | 1.04 (inactive) | 0.09 h (inactive) | -3% (inactive) | 1 (inactive) | –
COc1cccc(OC)c1OCCNCC1CSc2ccccc2O1 (configuration not stated) | 1.03 (inactive) | 1.19 | 7530 | 7340 | inactive | -1.31 (inactive) | 0.065 h (inactive) | 0% (inactive) | 1 (inactive) | –
C=C1C(=O)O[C@@H]2[C@H]3O[C@]3(C)CCC=C(C)CC[C@@H]12 | 1.05 (inactive) | 1.06 | 5750 | 5500 | inactive | -1.27 (inactive) | -0.22 h (inactive) | -6% (inactive) | 1 (inactive) | –
Nc1nc(Cl)nc2c1ncn2[C@@H]1O[C@H](COP(=O)(O)OP(=O)(O)OP(=O)(O)O)[C@H](O)C1O (some centres not stated) | 1.14 (inactive) | 1.19 | 2920 | 2560 | inactive | 0.235 (inactive) | -0.055 h (inactive) | 37% (active) | 1 (inactive) | –
N#C/C(=C\c1ccc(O)c(O)c1)C(=O)NCCc1ccccc1 | 1.09 (inactive) | 0.996 | 7900 | 7250 | inactive | -1.06 (inactive) | -0.04 h (inactive) | 2% (inactive) | 0.9 (inactive) | –

SMILES | fold change [1, 8] | fold change [1, 9] | cell count [1, 10] | cell count [1, 11] | outcome [2] | z-score [3] | period change [4] | inhibition [5] | fluorescence ratio (interference) [6] | survival [7]
CC(=O)N[C@@H](Cc1c[nH]c2ccccc12)C(=O)OCc1cc(C(F)(F)F)cc(C(F)(F)F)c1 | 1.03 (inactive) | 1.8 | 9980 | 9690 | inactive | -0.03 (inactive) | 0.005 h (inactive) | -3% (inactive) | 0.9 (inactive) | –
NCC(O)C1CCCCCCC1 (configuration not stated) | 0.963 (inactive) | 1.08 | 9960 | 10300 | inactive | 0.085 (inactive) | -0.04 h (inactive) | -3% (inactive) | 1 (inactive) | –
C[C@H](Cc1ccccc1)Nc1ncnc2c1ncn2[C@@H]1O[C@H](CO)[C@H](O)C1O (some centres not stated) | 1.08 (inactive) | 0.57 | 9860 | 9130 | inactive | 1.45 (inactive) | -0.12 h (inactive) | -8% (inactive) | 1 (inactive) | –
CC(N)(Cc1ccc(O)cc1)C(=O)O (configuration not stated) | 1 (inactive) | 0.646 | 9440 | 9440 | inactive | 1.32 (inactive) | -0.14 h (inactive) | -1% (inactive) | 0.9 (inactive) | –
CSc1nc(N)c2ncn([C@@H]3O[C@H](COP(=O)(O)OP(=O)(O)OP(=O)(O)O)[C@H](O)C3O)c2n1 (some centres not stated) | 0.981 (inactive) | 2.88 | 9690 | 9880 | inactive | 1.04 (inactive) | -0.07 h (inactive) | 41% (active) | 1 (inactive) | –
CCN1C(=O)C=CC1=O | 0.985 (inactive) | 1.06 | 9620 | 9760 | inactive | -0.99 (inactive) | 0.135 h (inactive) | -3% (inactive) | 1 (inactive) | –
C[C@@H]1C(=O)NC2=Nc3cccc(Cl)c3CN21 | 0.957 (inactive) | 1.63 | 9040 | 9450 | inactive | 0.635 (inactive) | 0.025 h (inactive) | 0% (inactive) | 1 (inactive) | –
NC1CCN(O)C1=O (configuration not stated) | 0.997 (inactive) | 1.98 | 10200 | 10200 | inactive | 0.075 (inactive) | 0.11 h (inactive) | 0% (inactive) | 1 (inactive) | –
CNc1cc(NS(=O)(=O)c2ccc(N)cc2)nc(NC)n1 | 1.09 (inactive) | 0.965 | 9150 | 8390 | inactive | 0.695 (inactive) | -0.065 h (inactive) | -3% (inactive) | 1 (inactive) | –
Cc1cccc(C)c1OCC(N)C(C)C (configuration not stated) | 1.09 (inactive) | 0.766 | 11200 | 10300 | inactive | -0.425 (inactive) | -0.08 h (inactive) | -3% (inactive) | 1 (inactive) | –
CCCCCCCCCCCCCCSCC(=O)O | 0.985 (inactive) | 1.37 | 9840 | 9990 | inactive | -0.24 (inactive) | -0.08 h (inactive) | -2% (inactive) | 1 (inactive) | –
CC(N)(C(=O)O)c1ccc(C(=O)O)cc1 (configuration not stated) | 1.05 (inactive) | 1.27 | 11100 | 10600 | inactive | 0.615 (inactive) | -0.11 h (inactive) | -2% (inactive) | 1 (inactive) | –
O=C1C2C=CC=CC2=NC(=S)N1CCN1CCC(=C(c2ccc(F)cc2)c2ccc(F)cc2)CC1 (configuration not stated) | 0.996 (inactive) | 1.03 | 9730 | 9760 | inactive | -0.96 (inactive) | -0.295 h (inactive) | 1% (inactive) | 1 (inactive) | –
COc1ccc2c(c1)c(CC(=O)O)c(C)n2Cc1ccc(Cl)cc1 | 0.957 (inactive) | 1.52 | 8600 | 8990 | inactive | 2.23 (active) | 0 h (inactive) | 0% (inactive) | 1 (inactive) | –
OC[C@H]1O[C@@H](n2cnc3c(NC4CCCC4)ncnc32)C(O)[C@H]1O (some centres not stated) | 0.956 (inactive) | 1.31 | 9220 | 9650 | inactive | 1.05 (inactive) | -0.095 h (inactive) | -5% (inactive) | 1 (inactive) | –
CC(=O)SCC[N+](C)(C)C | 1.01 (inactive) | 2.3 | 10500 | 10400 | inactive | 0.495 (inactive) | 0.015 h (inactive) | 0% (inactive) | 1 (inactive) | –
NC(=O)c1ccccc1 | 0.988 (inactive) | 1.76 | 9430 | 9540 | inactive | 0.385 (inactive) | -0.185 h (inactive) | 0% (inactive) | 1 (inactive) | –
Nc1ncnc2c1ncn2[C@@H]1O[C@H](COP(=O)(O)OP(=O)(O)OP(=O)(O)OP(=O)(O)OC[C@@H]2O[C@H](n3cnc4c(N)ncnc43)C(O)[C@@H]2O)[C@H](O)C1O (some centres not stated) | 0.899 (inactive) | 1.4 | 8750 | 9730 | inactive | 4.53 (active) | 0.05 h (inactive) | 3% (inactive) | 1 (inactive) | –
Cc1ccccc1/C=C/C1=NCCN1 | 1.01 (inactive) | 0.996 | 7710 | 7640 | inactive | -1.06 (inactive) | -0.13 h (inactive) | -5% (inactive) | 1 (inactive) | –

Reference: PubChem BioAssay
